23 compounds from the supplement of paper PMC8387472 can be followed below.

Where a name gives a salt, the structure may show the parent alone.

The subject of the first assay is 24.0 GACCACAGCCCCCAGCAGGGGAGGCCCCCAGCAGGGGAGGCCCACACCTGCCCCAGCACCT
Briefly: fraction of edited reads among all mapped reads; higher = more Cas9 editing. The settings on record: mESC; 2uM; 72 h treatment, harvest day 5.
Consider `CC(=O)O/N=C1\C(=O)N(Cc2cc(Cl)ccc2Cl)c2ccc(Cl)cc21`, for which the “fraction of edited reads among all mapped reads” value (“fraction” for short) amounted to 0.0521.
On the same count and under the same terms, for `Nc1cc(F)ccc1NC(=O)c1ccc(CNC(=O)/C=C/c2cccnc2)cc1` [Tucidinostat (Chidamide)] the value was 0.0463; for `Cc1cc(C)nc(SCC(=O)Nc2ncc(Cc3cccc4ccccc34)s2)n1`, 0.0587; for `CCCCOc1c(C(=O)c2c(F)cc(C)cc2F)c[nH]c2nncc1-2`, 0.0449.

The test system of the next assay is 6.0 (DMSO control at this site: 1-bp insertion 0.296, MH deletion 0.491, edited 0.076) ACGATTGGCCCCCACAAAGCGGACCAGCCAGCGTGCTAGGGAATAAGGCCAACTTGCACCC
The description is as above. The following applies: mESC; 2uM; 72 h treatment, harvest day 5.
As to `CCN1CCN(CC(=O)Nc2ccc(-c3cccc4c(=O)cc(N5CCOCC5)oc34)c3sc4ccccc4c23)CC1`, the “fraction” value worked out at 0.0396.
Same read-out and setting: the result for `NC(=O)c1ccc2nc(-c3ccc(Oc4ccc(Cl)cc4)cc3)[nH]c2c1` [Chk 2 inhibitor II (BML-277)] reads 0.092.
Consider `CCc1c2c(nc3ccc(OC(=O)N4CCC(N5CCCCC5)CC4)cc13)-c1cc3c(c(=O)n1C2)COC(=O)[C@]3(O)CC` [Irinotecan HCl Trihydrate], for which the “fraction” value is 0.104.
Same read-out and setting: for `O=c1cc(N2CCOCC2)oc2c(-c3ccc4c(c3)OCCO4)csc12` the value was 0.0488; for `O=C(c1cccc(Cl)c1F)N1CCN(Cc2cccc(Nc3nccs3)n2)CC1`, 0.0584; for `COc1ccccc1-c1cc(Nc2cccc(CS(N)(=O)=O)c2)ncn1`, 0.0957.
Same read-out and setting: the result for `CNc1ccc([N+](=O)[O-])c(Nc2ccc3[nH]ncc3c2)n1` reads 0.1; that for `O=C1Cc2c([nH]c3ccc(Br)cc23)-c2ccccc2N1` [Kenpaullone], 0.165.
`S=c1[nH]cnc2nc[nH]c12` [Mercaptopurine (6-MP)]: the “fraction” value turned out to be 0.0919.
Still for that read-out and setting: the result for `CC(=O)O/N=C1\C(=O)N(Cc2cc(Cl)ccc2Cl)c2ccc(Cl)cc21` reads 0.0813.
Regarding `Nc1cc(F)ccc1NC(=O)c1ccc(CNC(=O)/C=C/c2cccnc2)cc1` [Tucidinostat (Chidamide)], the “fraction” value stood at 0.0652.
The same measure, in the same setting: for `Nc1nc2[nH]cc(CCc3ccc(C(=O)N[C@@H](CCC(=O)O)C(=O)O)cc3)c2c(=O)[nH]1` [Pemetrexed] the value was 0.0705; for `Cc1cc(C)nc(SCC(=O)Nc2ncc(Cc3cccc4ccccc34)s2)n1`, 0.13; for `O=c1c(-c2ccc(O)cc2)coc2cc(O)cc(O)c12` [Genistein], 0.113.
Consider `Cc1cccc(CC(=O)N2CCc3c2ccc(-c2cn(C)c4ncnc(N)c24)c3F)n1`, for which the “fraction” value came out at 0.114.
Still for that read-out and setting: for `CO[C@H]1/C=C/O[C@@]2(C)Oc3c(C)c(O)c4c(O)c(c(/C=N/N5CCN(C6CCCC6)CC5)c(O)c4c3C2=O)NC(=O)/C(C)=C\C=C\[C@H](C)[C@H](O)[C@@H](C)[C@@H](O)[C@@H](C)[C@H](OC(C)=O)[C@@H]1C` [Rifapentine] the value was 0.14; for `S=c1nc[nH]c2nc[nH]c12` [6-Mercaptopurine (6-MP) Monohydrate], 0.0627.
For `Nc1ncnc2c1c(-c1cnc3[nH]ccc3c1)nn2C1CCCC1`, the “fraction” value was found to be 0.0596.
Still for that read-out and setting: the result for `Cc1ccc(C(=O)NCCCCCC(=O)Nc2ccccc2N)cc1` reads 0.0825; that for `CC(C)(C#N)c1ccc(N2C(=O)OCc3cnc4ccc(-c5cnc6ccccc6c5)cc4c32)cc1`, 0.0904; that for `CCCCOc1c(C(=O)c2c(F)cc(C)cc2F)c[nH]c2nncc1-2`, 0.0886.
Same read-out and setting: the result for `C[C@@H]1CN(CC(=O)Nc2ccc3c(c2)Cc2cccc(-c4cc(=O)cc(N5CCOCC5)o4)c2S3)C[C@H](C)O1` reads 0.0449; that for `CCn1c(=O)c(-c2ccc(Cl)cc2Cl)cc2cnc(Nc3ccc(N4CCNCC4)c(F)c3)nc21`, 0.0726.
